From PubChem BioAssay
Shown are actives, neighbours in structure and some others; about 0.9% of the full set was active somewhere.
PPARg SRC3 recr: promotes SRC-3 coactivator recruitment by human PPARgamma; biochemical PPARgamma/SRC-3 coactivator recruitment assay; 200,000 compounds, 0.26% hits; activation, % at 8 µM; in the data active means activation above about 23%;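 further: 0% = DMSO and 100% = reference agonist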
Target sequence (P37231 whole entry, looked up): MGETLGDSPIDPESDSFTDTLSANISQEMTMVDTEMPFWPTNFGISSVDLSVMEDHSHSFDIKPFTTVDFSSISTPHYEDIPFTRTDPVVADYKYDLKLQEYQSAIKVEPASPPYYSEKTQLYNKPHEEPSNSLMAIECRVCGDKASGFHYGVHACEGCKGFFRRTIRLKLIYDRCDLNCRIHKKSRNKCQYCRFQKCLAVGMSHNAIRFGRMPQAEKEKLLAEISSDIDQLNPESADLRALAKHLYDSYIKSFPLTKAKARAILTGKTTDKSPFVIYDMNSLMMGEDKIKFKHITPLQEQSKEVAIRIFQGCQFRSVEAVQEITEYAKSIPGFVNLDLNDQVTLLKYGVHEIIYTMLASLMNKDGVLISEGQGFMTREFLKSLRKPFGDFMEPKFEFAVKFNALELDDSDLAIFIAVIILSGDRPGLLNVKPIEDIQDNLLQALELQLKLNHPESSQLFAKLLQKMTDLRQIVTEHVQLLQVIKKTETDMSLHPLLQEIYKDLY
SRC2 TRFRET art: counter-screen for PPARgamma SRC-2 recruitment agonists: TR-FRET artefact; 200,000 compounds, 0.4% hits; TR-FRET ratio at 8 µM; stronger effect = higher value
PPARg SRC-2 ag: agonists of SRC-2 recruitment by human PPARgamma. P37231. PPARgamma LBD-SRC-2 recruitment, biochemical. activation, % at 8 µM. 200,000 compounds, 0.34% hits; in the data active means activation above about 22%;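 further: 0% = vehicle and 100% = reference agonist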
SRC3 TRFRET art: TR-FRET artefact, counter-screen to PPARgamma/SRC-3 agonist assay; TR-FRET ratio at 8 µM; PPARgamma/SRC-3 format; stronger effect = higher value; AID 1048; 99,000 compounds, 0.39% hits
SRC1 TRFRET art: counter-screen for PPARgamma SRC-1 recruitment agonists: TR-FRET artefact. 99,000 compounds, 0.34% hits. TR-FRET detection artefact counter-screen, emission ratio; stronger effect = higher value. AID 1051. TR-FRET ratio at 8 µM; in the data active means TR-FRET ratio above about 2300
PPARg SRC1 recr: promotes SRC-1 coactivator recruitment by human PPARgamma. P37231. PPARgamma-SRC-1 coactivator recruitment biochemical assay. activation, % at 8 µM. 200,000 compounds, 0.41% hits. AID 631; in the data active means activation above about 19%;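 further: 0% = DMSO and 100% = reference agonist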
Active calls of the source: *; / = no result given. Unless noted, no stated cut-off is given here; in the data, active means TR-FRET ratio above about 2000; inactive means the rest.

SMILES	PPARg SRC3 recr	SRC2 TRFRET art	PPARg SRC-2 ag	SRC3 TRFRET art	SRC1 TRFRET art	PPARg SRC1 recr
CCN(CC)C(=O)NC1CC(=O)N(c2ccc(OC)cc2)C1 (stereo not drawn)	-1.2	1469	1.4	1606	1624	6.3
O=C(Cn1nnc2ccccc21)Nc1ccc(Cl)cn1	4.3	1373	9.9	1508	1777	1.8
Cc1ccccc1NC(=O)c1c2c(nc3ccccc13)CCC2	0.9	1328	1.9	1487	1867	-6.0
COc1ccc(N2CCN(Cc3nc(N)nc(Nc4ccccc4OC)n3)CC2)cc1	2.4	1569	9.5	/	/	2.0
COc1ccc(/C(O)=C2\C(=O)C(=O)N(c3cc(C)on3)C2c2cccc(OC)c2OC)cc1C (stereo not drawn)	14.9	2062*	18.8	/	/	16.4
CC(=O)c1c(C)[nH]c(C(=O)CSc2nnc(-c3ccco3)o2)c1C	4.2	1762	10.0	1786	1872	9.9
Cc1onc(-c2c(F)cccc2Cl)c1C(=O)N1C=CC(C(F)(F)F)=NCC1	17.5	2038*	5.4	/	/	7.5
Oc1ccc(C2Nc3cccc4cccc(c34)N2)c(O)c1	30.7*	1494	19.1	/	/	30.4*
Clc1ccccc1/C=C/C=N/Nc1nc(N2CCOCC2)nc(N2CCOCC2)n1	0.9	1422	-4.8	1582	1658	7.6
COc1cccc2sc(N3CCN(c4nc5ccccc5s4)CC3)nc12	30.9*	1528	3.1	/	/	12.3
CNC(=O)CSc1nnc(C(C)C)n1C	3.9	1621	9.2	1729	1873	10.0
COc1ccc(OCC(=O)NC(=S)Nc2ccc3c4c(cccc24)CC3)cc1	12.5	1730	2.6	2132*	2059	7.5
CCn1c(=O)cc(OCC(=O)N2CCCC2)c2ccccc21	4.1	1703	1.9	/	/	8.6
Cc1ccc(CSC2=Nc3ccccc3C3=NC(=O)CN23)cc1	4.9	1488	-2.8	1397	1885	-6.6
O=C(CSc1nnc(-c2ccc(F)cc2)c2ccccc12)Nc1ccccc1Cl	-1.0	1884	8.3	2763*	1880	1.7
COc1ccc2nc(SCC(=O)N3CCN(c4ccc(F)cc4)CC3)c(C#N)cc2c1	7.2	2728*	13.2	/	/	11.9
CCc1cc2cc(C(=O)Nc3ccc(C)cc3)sc2s1	6.9	1676	23.8*	/	/	6.9
O=C1CC(c2ccccc2Cl)=NN(c2ncnc3ccccc23)C1=O	4.2	1803	0.7	1506	1841	6.1
Cc1cnc(N)c2c(=O)oc3ccccc3c12	6.9	2018*	4.8	/	/	0.8
O=C(NCc1ccco1)c1cc(-c2cccnc2)nc2ccccc12	-3.7	1779	11.8	1623	2325*	3.4
O=C(CSc1nnc(-c2ccc(F)cc2)c2ccccc12)Nc1ccccc1	7.8	1768	5.8	2080*	2120	10.9
COc1cccc(-c2csc(N3CCN(C(=S)Nc4ccc(Cl)cc4)CC3)n2)c1	12.6	3147*	12.3	/	/	9.5
CC1(CCC#N)N=C(SCCC#N)N(c2ccccc2)C1=O (stereo not drawn)	1.5	1990*	7.9	/	/	2.4
COC(=O)Nc1ccc(S(=O)(=O)NCc2ccccn2)cc1	6.5	1765	19.4	1417	1604	3.9
COc1cnn(-c2ccccc2)c(=O)c1N(C)C	25.8*	1421	-4.7	/	/	-4.4
SMILES	PPARg SRC3 recr	SRC2 TRFRET art	PPARg SRC-2 ag	SRC3 TRFRET art	SRC1 TRFRET art	PPARg SRC1 recr
N#Cc1cc(O)c(-n2nnc3ccccc32)cc1C#N	0.2	1747	25.6*	1347	1742	-4.5
Cc1ccc2c(ccc(=S)n2C)c1	5.2	1798	16.5	2121*	2278	12.8
Cc1ccc(S(=O)(=O)c2ccccc2)cc1S	6.1	1664	1.3	1732	1782	7.0
CC(C)(O)C#Cc1ccc(CN2CCN(C3CCCCC3)C(CCO)C2)cc1 (stereo not drawn)	-1.8	1582	1.5	1573	2568*	24.3*
CCCCc1cc(=O)oc2cc(C)cc(O)c12	17.4	1941	14.0	/	/	7.0
Cc1onc(-c2c(Cl)cccc2Cl)c1C(=O)N1C=CC(C(F)(F)F)=NCC1	10.2	1675	10.0	/	/	3.7
CC(=O)NCCNC(=O)C1CCCCN1S(=O)(=O)c1ccccc1 (stereo not drawn)	1.8	1563	-8.0	1404	1898	-0.2
Cn1c(C(=O)NCc2ccco2)cc2c(=O)[nH]c3ccccc3c21	0.0	1736	6.2	1309	2510*	22.8*
CC1(C)CC(=O)c2cc3c(N)c(C(=O)NCc4ccccc4)sc3nc2C1	-8.2	1548	-4.0	/	/	0.4
Cc1cc(C2C(C#N)=C(N)Oc3n[nH]c(C)c32)c(C)s1 (stereo not drawn)	5.7	1518	3.7	/	/	-2.0
Cc1ccc(CN2CCN(Cc3ccc(-n4cccn4)cc3C)CC2CCO)cc1 (stereo not drawn)	-5.6	1425	-1.5	1381	1456	-1.1
CCc1nnc(NC(=O)CSc2ncnc3c2oc2ccccc23)s1	5.2	1593	11.1	/	/	85.8*
Cc1ccc(OCC(=O)NS(=O)(=O)c2ccccc2)cc1	7.0	1545	-2.0	1655	1979	10.7
Cc1ccc(OCC(=O)NNC(=O)CSc2ncnc3sc(C)c(C)c23)cc1	-1.4	1470	-1.7	1392	1797	0.7
CC/C(C)=N/Nc1cccc([N+](=O)[O-])c1	0.1	1557	-3.1	1498	1716	-5.3
COC(=O)c1ccc(C(=O)OC)c(NC(=O)C(C)(C)C)c1	-0.1	1765	8.7	1496	3181*	46.1*
Cc1ccc(-c2[nH]c3ccccc3c2SCCNC(=O)c2ccc(S(=O)(=O)N3CCOCC3)cc2)cc1	9.7	2560*	8.4	2709*	3343*	6.0
Cc1nc(N2CCCCC2C)c2c(C)c(C(=O)Nc3cccc(C(F)(F)F)c3)sc2n1 (stereo not drawn)	4.0	1633	8.3	1608	2035	12.7
CCN(CC)c1ccc(C=Nc2ccc(C)cc2)c(O)c1	5.3	1701	11.1	/	/	4.4
CCn1c(=O)cc(OCC(=O)N2CCCCCC2)c2ccccc21	1.4	1453	4.2	/	/	5.0
COc1ccccc1CNC(=O)CSc1nc(N)c(C#N)c(-c2cccs2)c1C#N	29.5*	1644	9.4	/	/	2.9
CCOc1ccc2cc(C#N)c(SCC(=O)NC(C)CC)nc2c1 (stereo not drawn)	0.1	1580	16.0	/	/	32.3*
COc1cc(-c2nc3ccccn3c2/N=C/c2cc(OC)c(OC)c(OC)c2)ccc1O	18.9	1665	25.8*	/	/	23.2*
Cc1nnc(NC(=O)C2CCN(S(=O)(=O)c3ccc(Cl)cc3)CC2)s1	1.2	1677	-0.9	1553	1916	5.3
Clc1ccc(OC2CCN(Cc3nc(CC4CC4)no3)CC2)cc1	8.7	1523	0.1	1605	1558	-1.2
O=C(Nc1nc(-c2ccc3ccccc3c2)cs1)C1CCN(S(=O)(=O)c2cccs2)CC1	8.8	1939	15.1	2381*	2268	8.6
CS(=O)(=O)c1nc(S(=O)(=O)c2ccc(Cl)cc2)c(NCc2ccccn2)s1	4.5	1609	6.4	1679	1831	3.4
